These results are taken from PubChem BioAssay AID623997 (National Center for Advancing Translational Sciences (NCATS), 2012).

A word on the viability: it is a read-out of living cells in per cent, often relative to untreated cells.

Results filed as inconclusive are left out. Unmarked numbers belong to inactive results. Active and inactive are the calls of the source. No rule for the calls is given here.

The test can be described thus: qHTS Assay for Inhibitors of Influenza NS1 Protein Function: Mammalian Cell Viability. As to conditions: NS1 counter-screen; at 100 µM (top of the series). From the text:
Influenza is a world-wide public health problem and emerging forms of the virus have the potential to cause a pandemic of equal or greater magnitude to the outbreaks recorded in 1918, 1957 or 1968. Vaccine development is proceeding and there also exist two classes of anti-influenza compounds. However these therapeutic modalities are neither fully effective nor widely enough available to fulfill global needs. In addition their potential usefulness against newly emergent strains is not known. Efforts are needed to develop novel agents against influenza virus, including broad-spectrum agents. Identification of small molecules that inhibit NS1 function either directly or by interfering with specific cellular pathways may be a key to increasing our defense against the virus.
We have miniaturized and optimized a cell based assay in which NS1 from influenza A is expressed in the budding yeast S. cerevisiae. NS1 is a multi-functional protein that counters the host innate immune response and facilitates viral versus cellular gene expression. Expression of NS1 causes a pronounced slow growth phenotype in yeast due to its intrinsic molecular activities. Small molecules that suppress the slow growth phenotype can be identified by a straightforward growth recovery assay using optical density (OD) as the measurement. The same yeast strain not expressing NS1 was used as positive control in the yeast growth recovery assay.
Hits resulting from this primary screen and other follow-up screens, were tested in four concentrations for this mammalian cell viability assay, using MDCK cells.
NIH Chemical Genomics Center [NCGC]
NIH Molecular Libraries Probe Centers Network [MLPCN]
Assay Submitter (PI): Daniel Engel, University of Virgina
Opaque-walled 96-well plates were seeded with […] MDCK cells per well in 100 uL medium and incubated overnight at 37 deg C. The compound was added to triplicate wells for each concentration tested and incubated for 48 h at 37 deg C. The plate was equilibrated for 30 min at room temperature and 100 uL CellTiter Glo reagent (Promega) added according to the manufacturer's protocol. The plate was shaken for 2 min and then incubated for 10 min at room temperature. Luminescence was recorded in an LMAX 384 reader (Molecular Devices) with integration time of 1 s.
`COc1cc(-c2ccnc3c2c(C)nn3-c2cccc(F)c2)ccc1O`: the viability is 122%.
In the case of `COc1ccc(-c2ccnc3c2c(C)nn3-c2ccc(F)cc2)cc1OC`, the viability was 93.4%.
The figure for `COc1ccc(-c2c(C#N)c(N)nc3c2c(C)nn3-c2ccc(Cl)cc2)cc1OC` is 103%; for `COc1cc(-c2c(C#N)c(N)nc3c2c(C)nn3-c2ccc(Cl)cc2)cc(OC)c1OC` it is 92.1%; for `COc1ccc(-c2c(C#N)c(N)nc3c2c(C)nn3-c2ccc(C)cc2)cc1OC` it is 103%.
Next, `COc1ccc(-n2nc(C)c3c(-c4ccc(O)c(OC)c4)ccnc32)cc1`: 108%; `CCOC(=O)c1cnc2c(c(C)nn2-c2ccc(F)cc2)c1-c1ccc(O)c(OC)c1`: 54.9%.
The figure for `COc1cccc(-n2nc(C)c3c(-c4ccc(O)c(OC)c4)ccnc32)c1` is 124%; for `Cc1nn(-c2ccc(F)cc2)c2nc(N)c(C#N)c(-c3ccc(O)c(O)c3)c12` it is 86%.
Turning to `COc1cc(-c2c(C#N)c(=O)[nH]c3c2c(C)nn3-c2ccccc2)ccc1O`, the viability is 85.2%.
The figure for `Cc1nn(-c2ccccc2)c2nc(N)c(C#N)c(-c3ccc(O)c(O)c3)c12` is 105%; for `COc1cc(-c2ccnc3c2c(C)nn3-c2cccc(C(F)(F)F)c2)ccc1O` it is 114%.
Next, `COc1ccc(-c2ccnc3c2c(C)nn3-c2ccc(F)cc2)cc1`: 114%; `COc1cc(-c2c(C#N)c(=O)[nH]c3c2c(C)nn3-c2ccccc2)cc(OC)c1OC`: 97.8%; `COc1ccc(-c2c(C#N)c(N)nc3c2c(C)nn3-c2ccc(F)cc2)cc1OC`: 101%.
Next, `COc1cc(-c2c3c(C)nn(-c4ccccc4)c3nc3[nH]c(=O)[nH]c(=O)c23)cc(OC)c1O`: 98.6%.
As to `COc1cc(-c2c(C#N)c(N)nc3c2c(C)nn3-c2ccc(F)cc2)ccc1O`, the viability is 88%.
As for `COc1cc(-c2c3c(C)nn(-c4ccccc4)c3nc3[nH]c(=O)[nH]c(=O)c23)ccc1O`, the viability was 101%.
Next, `COc1cc(-c2c(C#N)c(N)nc3c2c(C)nn3-c2ccc(C)cc2)ccc1O`: 94%; `COc1cc(-c2c(C#N)c(N)nc3c2c(C)nn3-c2ccc(C)c(C)c2)cc(OC)c1OC`: 90.8%.
Next, `COc1ccc(-c2c(C#N)c(N)nc3c2c(C)nn3-c2ccccc2)cc1OC`: 101%.
Next, `COc1ccc(-c2c3c(C)nn(-c4ccccc4)c3nc3[nH]c(=O)[nH]c(=O)c23)cc1O`: 102%; `COc1cc(-c2c(C#N)c(N)nc3c2c(C)nn3-c2ccc(C)cc2)cc(OC)c1OC`: 99.9%.
In the case of `Cc1ccc(-n2nc(C)c3c(-c4ccc(O)c(O)c4)c(C#N)c(N)nc32)cc1`, the viability was 94.7%.
Next, `Cc1nn(-c2ccc(Cl)cc2)c2nc(N)c(C#N)c(-c3ccc(O)c(O)c3)c12`: 68.5%.
Next, `COc1cc(-c2c(C#N)c(N)nc3c2c(C)nn3-c2ccc(C)c(C)c2)ccc1O`: 99.3%; `COc1cc(-c2c(C#N)c(N)nc3c2c(C)nn3-c2ccc(F)cc2)cc(OC)c1OC`: 90.7%; `COc1ccc(-c2c3c(C)nn(-c4ccccc4)c3nc3[nH]c(=O)[nH]c(=O)c23)cc1OC`: 83.5%.
For `Cc1nn(-c2ccccc2)c2nc3[nH]c(=O)[nH]c(=O)c3c(-c3ccc4c(c3)OCO4)c12`, the viability is 72.3%.
Next, `COc1cccc(-c2ccnc3c2c(C)nn3-c2ccc(F)cc2)c1`: 4.7% (active); `COc1cc(-c2c(C#N)c(N)nc3c2c(C)nn3-c2ccccc2)ccc1O`: 101%; `COc1cc(-c2ccnc3c2c(C)nn3-c2ccc(C(F)(F)F)cc2)ccc1O`: 118%.
Consider `COc1cc(-c2ccnc3c2c(C)nn3-c2ccc(F)cc2)ccc1O`, for which the viability was 65%.
